Experimental data taken from PubChem BioAssay AID652257 (The Scripps Research Institute Molecular Screening Center, 2013).
Hit rate of the full screen: of about 370,000 compounds, about 4,800 (1.3%) were called active. What follows is part of a selection rich in actives, with near analogues and random picks from the rest. Unmarked numbers belong to inactive results.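 How the source made its calls: active means inhibition above about 21% made by adding two undisclosed values (limit read from the data); inactive means the rest.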

molecular target: Protein arginine N-methyltransferase 1 (Homo sapiens) (UniProt Q99873); test: PRMT1 methyltransferase inhibitors, primary screen, biochemical, fluorescence polarization (AID 652257); conditions: recombinant PRMT1, activity-based probe fluorescence polarization; at 2.79 µM; active compounds read high
Sequence (Q99873 whole entry, looked up): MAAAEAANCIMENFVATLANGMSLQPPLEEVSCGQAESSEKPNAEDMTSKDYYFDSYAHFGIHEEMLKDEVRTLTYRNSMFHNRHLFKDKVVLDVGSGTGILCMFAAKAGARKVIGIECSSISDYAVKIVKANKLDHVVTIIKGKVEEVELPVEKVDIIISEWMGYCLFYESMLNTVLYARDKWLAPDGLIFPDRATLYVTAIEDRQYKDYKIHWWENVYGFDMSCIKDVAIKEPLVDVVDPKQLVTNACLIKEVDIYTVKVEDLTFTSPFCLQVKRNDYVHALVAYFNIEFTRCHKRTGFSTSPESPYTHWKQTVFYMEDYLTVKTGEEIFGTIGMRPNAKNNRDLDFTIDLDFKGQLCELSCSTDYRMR

Row | Structure (SMILES) | inhibition
1 | Nc1[nH]c(/C=C2/CCCCC2n2[nH]c(=O)n(-c3ccccc3)c2=O)c(Cc2ccccc2)[n+]1Cc1ccccc1 (configuration not stated) | -2.27%
2 | O=C(CN1CCN(c2ccc(O)cc2)CC1)Nc1ccc(-c2ccccc2)cc1 | 21.2% (active)
3 | CCc1ccc(-n2c(=S)sc3c(=O)n(-c4ccccc4OC)c(=S)[nH]c32)cc1 | 84.4% (active)
4 | O=C(CSc1nnc(-c2ccccn2)n1-c1ccccc1)Nc1ccc2cn[nH]c2c1 | 1.03%
5 | O=C(COc1ccc(Cl)cc1[N+](=O)[O-])N1CCCCC1 | -4.9%
6 | Cc1cc(/C=N/Nc2ccc([N+](=O)[O-])cn2)c(C)n1-c1cccc(C(=O)O)c1 | 23.6% (active)
7 | COc1ccccc1CCNC(=O)C1CCN(c2nc(C)cc(C)n2)CC1 | 1.67%
8 | Fc1ccc(COc2cccc(-c3n[nH]c(=S)o3)c2)cc1 | 31.7% (active)
9 | Cc1nnc(SC(C(=O)Nc2cc(Cl)cc(Cl)c2)c2ccccc2)[nH]c1=O (configuration not stated) | 11.5%
10 | Nc1nc(CC(=O)CSc2ccc(Cl)cc2)nc(Nc2ccc(F)cc2)n1 | -4.39%
11 | CC(=O)c1ccc(Cc2ncc(C(F)(F)F)cc2Cl)s1 | 1.39%
12 | COc1ccc(/C=C2\CC3(OC(C)=O)CCCN2C3)cc1 (configuration not stated) | 1.73%
13 | COc1ccc2c(c1)N(C)/C(=C1/SC(=S)N(NC(C)=O)C1=O)S2 | -3.82%
14 | CCOC(=O)C1=C(C)NC2=C(C(=O)CC(C)(C)C2)C1c1ccc2c(c1)OCO2 (configuration not stated) | -1.8%
15 | CCC(CO)Nc1cccc2c1S(=O)(=O)N(Cc1cn(Cc3ccccc3C(F)(F)F)nn1)Cc1ccccc1O2 (configuration not stated) | 0.43%
16 | O=C(NCCOc1cccnc1)c1ccc(OC2CCN(Cc3ccccn3)CC2)cc1 | 3.52%
17 | O=C(NCCCn1ccnc1)/C(=C\c1ccccc1F)NC(=O)c1ccccc1 | -3.1%
18 | Cc1cccc(NC(=O)CSC(N)=O)c1C | 35.8% (active)
19 | CN(C(N)=NC(=O)/C=C/c1ccccc1)C(C#Cc1ccccc1)Cc1ccccc1 (configuration not stated) | -2.71%
20 | CCn1c(=S)[nH]c2sc3c(c2c1=O)CCCCC3 | -0.49%
21 | COc1ccc([N+](=O)[O-])cc1NC(=O)COC(=O)/C=C/c1ccco1 | 5.77%
22 | Cc1ccccc1NC(=O)CSC(=O)c1ccccc1 | 24.5% (active)

Row | Structure (SMILES) | inhibition
23 | COc1cccc2c1C(=O)c1c(O)c3c(c(O)c1C2=O)CC(O)(C(C)=NNC(=O)c1ccc(Cl)c(Cl)c1)CC3OC1CC(N)C(O)C(C)O1 (configuration not stated) | 179% (active)
24 | CN(C(=O)c1cccc([N+](=O)[O-])c1)c1ccccc1C(=O)NCc1ccccc1 | 0.8%
25 | O=C(Nc1ccc(F)c([N+](=O)[O-])c1)C1CCCO1 (configuration not stated) | -0.52%
26 | COC(=O)[C@H](C(C)C)N(CCc1cn(Cc2ccccc2)nn1)S(=O)(=O)c1ccc(F)cc1Br | 0.27%
27 | Cc1ccc(-n2c(SCC(=O)Nc3cccc4ccccc34)nnc2-c2ccco2)cc1 | 1.53%
28 | C=CCN(C(=O)[C@@H](CCCC)[C@@H](O)c1ccc(Cl)cc1)c1ccccc1 | -0.47%
29 | Cc1ccc2c(NC(=O)C3CC3)cccc2n1 | -1.46%
30 | Cc1ccc(CN(C)C[C@@H]2OCc3cnnn3CCCC(=O)N([C@@H](C)CO)C[C@H]2C)cc1 | -5.16%
31 | CC(CCN1CCC(C(O)(c2ccccc2)c2ccccc2)CC1)Oc1ccc(Cl)cc1 (configuration not stated) | 0.54%
32 | COc1cc(C(=O)N/C(=C\c2cn(C)c3ccccc23)C(=O)N2CCOCC2)cc(OC)c1OC | 4.22%
33 | COc1ccc(CCN2C(=O)CC(N3CCC(C(N)=O)CC3)C2=O)cc1OC (configuration not stated) | 39.3% (active)
34 | COc1ccc(N2CCN(CCNS(=O)(=O)c3ccc(Cl)s3)CC2)cc1 | -1.47%
35 | CCOC(=O)c1csc(NC(=O)C2CCCN(S(=O)(=O)c3ccc(Cl)s3)C2)n1 (configuration not stated) | -5.11%
36 | CC(C)(C)OC(=O)NCc1cc(F)ccc1/C=C/S(=O)(=O)NCCc1ccccc1 | -0.49%
37 | CCN(CC)S(=O)(=O)c1cccc(NC(=O)c2ccc(S(=O)(=O)N3CCCC3)cc2)c1 | 2.8%
38 | CCOC(=O)C1CCN(C(=O)C(C)(C)NC(=O)Nc2ccc(F)c(F)c2)CC1 | -1.45%
39 | Cc1ccc(-n2c(SCC(=O)Nc3ccc(S(=O)(=O)Nc4nccs4)cc3)nnc2-c2ccccn2)cc1 | -1.31%
40 | O=C1/C(=C/c2cccs2)SC(=S)N1C1CCS(=O)(=O)C1 (configuration not stated) | 0.87%
41 | O=S(=O)(O)c1cc2onnc2c2ccccc12 | 40.6% (active)
42 | Cc1cc(C(=O)NN=C/C=C/c2ccco2)n[nH]1 | 39.4% (active)
43 | COc1ccc(-c2cc(-c3nnc(SCc4ccc([N+](=O)[O-])cc4)n3N)[nH]n2)cc1 | -4.36%
44 | O=C(NCc1cccs1)C1CCCN(S(=O)(=O)c2ccc([N+](=O)[O-])cc2)C1 (configuration not stated) | 0.46%

Row | Structure (SMILES) | inhibition
45 | O=C(CN1CCN(c2ccc(O)cc2)CC1)NC1CCCc2ccccc21 (configuration not stated) | 26.1% (active)
46 | Cc1cc(=O)[nH]c(SCC(=O)Nc2ccc(Cl)cc2C)n1 | -2.19%
47 | COc1ccccc1Oc1ccc(N/C=C2/CCCC2=O)cc1 | -1.7%
48 | O=C(C[C@H]1C[C@H](C(=O)N2CCOCC2)[C@@]2(CCC3CCCC3)c3[nH]c4ccc(Cl)cc4c3CCN2C1=O)NCc1ccco1 | -5.92%
49 | O=C(CC1CCCCC1)NCc1ccco1 | -1.65%
50 | COc1cc2[nH]c(=S)n(Cc3ccc(F)cc3)c(=O)c2cc1OC | 1.22%
51 | O=C(CSc1nc2nccnc2c(=O)n1Cc1cccs1)Nc1ccccc1F | 5%
52 | COc1ccnc(C(=O)N2CCC(Oc3cccnc3)CC2)c1 | 2.35%
53 | CCCC(NC(=O)c1ccccc1)c1nc2ccccc2n1Cc1ccc(C(=O)OC)o1 (configuration not stated) | -1.43%
54 | Cc1cc(=O)[nH]c(SCC(=O)Nc2ccc(F)cc2F)n1 | -0.33%
55 | CC(NCc1nc2ccccc2n1C)C12CC3CC(CC(C3)C1)C2 (configuration not stated) | 5.86%
56 | O=C(Nc1ccc2cn[nH]c2c1)c1ccc(S(=O)(=O)N2CCOCC2)cc1 | 3.18%
57 | NS(=O)(=O)c1ccc(NC(=S)NNC(=O)c2cccs2)cc1 | 0.74%
58 | COc1c(C(=O)N2CCCC2)ccc2ccccc12 | 1.75%
59 | Cc1ccc(NC(=O)CCC(=O)c2ccc(Br)cc2)cc1 | -1.58%
60 | COc1ccc(-c2cc(-c3nnc(SCC(=O)Nc4cccc5ccccc45)n3N)[nH]n2)cc1 | 2.25%
61 | CCOC(=O)c1ccn(-c2nc(-c3ccco3)cc(C(F)(F)F)n2)n1 | 3.19%
62 | CCOC(=O)c1ccc(N2C(=O)CC(N3CCN(C(=O)c4ccccc4)CC3)C2=O)cc1 (configuration not stated) | -1.22%
63 | CCOC(=O)C(C)n1nc(-c2ccccc2)c2ccccc2c1=O (configuration not stated) | -2.85%
64 | O=[N+]([O-])c1ccc(NC(=S)N2CCN(c3ccccn3)CC2)cc1 | -0.91%
65 | CSc1c(SCc2ccccc2)cnn(Cc2ccccc2)c1=O | 42.6% (active)
66 | CCN(CC)S(=O)(=O)c1cccc(-c2n[nH]c(=S)n2/N=C/c2ccc(C(=O)OC)cc2)c1 | 31.9% (active)

Row | Structure (SMILES) | inhibition
67 | O=C(/C=C/c1cn(-c2ccccc2)nc1-c1ccc2c(c1)OCCO2)NCCCN1CCOCC1 | 3.18%
68 | O=C(NCC(=O)N1CCN(c2ncc(C(F)(F)F)cc2Cl)CC1)c1ccc(Br)o1 | -1.7%
69 | O=C(OC12CCCN(C1)/C(=C/c1cccnc1)C2)C1CCCC1 (configuration not stated) | 0.1%
70 | C#CCNC(=O)C[C@H]1C[C@@]2(C(=O)OC)C(=C[C@H](C(C)C)O[C@@H]2C2CC2)N(Cc2ccco2)C1=O | -1.6%
71 | CCOc1ccc(CN(Cc2ccco2)C(c2cccs2)c2nnnn2C(C)(C)C)cc1 (configuration not stated) | 2.59%
72 | CC(=O)Nc1ccc(C(=O)Nc2nc(-c3cc(C)n(Cc4ccccc4)c3C)cs2)cc1 | 25.2% (active)
73 | COC(=O)C1=C[C@@H](C(=O)OC)[C@@H]2C3=C(C(=O)[C@]2(C)NC(=O)c2ccccc2)[C@H](C)n2c(=O)n(C)c(=O)n2[C@@H]3C1 | 1.61%
74 | CCOC(=O)c1ccc(N2C(=O)CC(Sc3nc(O)c(CC)c(=O)[nH]3)C2=O)cc1 (configuration not stated) | -0.27%
75 | O=C(NCCc1c[nH]c2ccccc12)OCc1cn(-c2c(F)cccc2F)nn1 | 0.52%
76 | Cc1nnsc1C(=O)Nc1cccc(Cl)c1C | 2.23%
77 | CC(C)N(Cc1nnc(-c2ccccc2Br)o1)C(=O)c1cc(Cl)nc2ccccc12 | -5.25%
78 | CCCn1c(C)cc(-c2csc(NC(=O)CCc3nc4ccccc4c(=O)[nH]3)n2)c1C | 9.77%
79 | CCS(=O)(=O)c1cc([N+](=O)[O-])c(Sc2ccccc2N)s1 | 66.1% (active)
80 | Cc1nc2ccc(S(=O)(=O)NCC(=O)NCCN3CCCCC3C)cc2s1 (configuration not stated) | -0.17%
81 | O=C(Nc1cccc(F)c1)c1cc(-c2ccco2)nc2ccccc12 | 30.3% (active)
82 | CSc1nc(C)cc(SC(C(C)=O)C(=O)Nc2ccccc2)n1 (configuration not stated) | 73.7% (active)
83 | COc1cc(NC(=O)C2=CC(c3ccco3)=NS(=O)(=O)N2C)cc(OC)c1OC | 1.92%
84 | CCOc1ccc(NC(=O)CSc2nc3c(c(=O)n2-c2ccccc2OC)SCC3)cc1 | 5.66%
85 | CCOc1ccc(-n2cnnn2)cc1S(=O)(=O)N1CCC(C)CC1C (configuration not stated) | -4.54%
86 | C=CCn1c(=NC(=O)c2cccs2)sc2cc(NC(C)=O)ccc21 | 4.42%
87 | Cc1cccc(N(CC(=O)N2CCCC2)S(C)(=O)=O)c1C | 0.79%
